This is an account of results in PubChem BioAssay (NCATS).

Molecules are shown by their SMILES. Results filed as inconclusive are left out. A number with no mark means an inactive call. Calls of active or inactive are those of the source. Calls follow the shape of the dose curve; as a rule, active = well fitted curve in the direction sought with a large enough effect; inconclusive = small, poorly fitted or top-dose-only effect, or another doubt; inactive = no such curve, though single readings can be large; an effect the other way counts as inactive or inconclusive.

For experiment [1], the target named is Rap guanine nucleotide exchange factor 3 (Homo sapiens) (UniProt O95398). The experiment in a line: Confirmatory qHTS for antagonist of cAMP-regulated guanine nucleotide exchange factor 3 (EPAC1) (AID 1645880). Also: nearly all actives have a fitted effect of over 55% in size. Also: potency is read from the fitted curve at half-maximal effect.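 As to activity, negative = inhibition: plate controls were DMSO only for no effect and full effect of the ATA control for full effect.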 As to conditions: EPAC1 Rap1B-BODIPY-GDP exchange, fluorescence; activity, negative = inhibition: at 115 µM (top of the series). The method in brief: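 Released BODIPY-GDP fluoresces less than Rap1-bound BODIPY-GDP; the signal is followed at 480/540 nm at 5-min intervals over 30 min, after 5 min at room temperature. Reactions contain 100 nM EPAC1, 250 nM RAP1B-BODIPY-GDP and 50 uM GDP; results are normalized to ATA and DMSO.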
Rap guanine nucleotide exchange factor 3 (Homo sapiens), sequence (O95398 whole entry, looked up): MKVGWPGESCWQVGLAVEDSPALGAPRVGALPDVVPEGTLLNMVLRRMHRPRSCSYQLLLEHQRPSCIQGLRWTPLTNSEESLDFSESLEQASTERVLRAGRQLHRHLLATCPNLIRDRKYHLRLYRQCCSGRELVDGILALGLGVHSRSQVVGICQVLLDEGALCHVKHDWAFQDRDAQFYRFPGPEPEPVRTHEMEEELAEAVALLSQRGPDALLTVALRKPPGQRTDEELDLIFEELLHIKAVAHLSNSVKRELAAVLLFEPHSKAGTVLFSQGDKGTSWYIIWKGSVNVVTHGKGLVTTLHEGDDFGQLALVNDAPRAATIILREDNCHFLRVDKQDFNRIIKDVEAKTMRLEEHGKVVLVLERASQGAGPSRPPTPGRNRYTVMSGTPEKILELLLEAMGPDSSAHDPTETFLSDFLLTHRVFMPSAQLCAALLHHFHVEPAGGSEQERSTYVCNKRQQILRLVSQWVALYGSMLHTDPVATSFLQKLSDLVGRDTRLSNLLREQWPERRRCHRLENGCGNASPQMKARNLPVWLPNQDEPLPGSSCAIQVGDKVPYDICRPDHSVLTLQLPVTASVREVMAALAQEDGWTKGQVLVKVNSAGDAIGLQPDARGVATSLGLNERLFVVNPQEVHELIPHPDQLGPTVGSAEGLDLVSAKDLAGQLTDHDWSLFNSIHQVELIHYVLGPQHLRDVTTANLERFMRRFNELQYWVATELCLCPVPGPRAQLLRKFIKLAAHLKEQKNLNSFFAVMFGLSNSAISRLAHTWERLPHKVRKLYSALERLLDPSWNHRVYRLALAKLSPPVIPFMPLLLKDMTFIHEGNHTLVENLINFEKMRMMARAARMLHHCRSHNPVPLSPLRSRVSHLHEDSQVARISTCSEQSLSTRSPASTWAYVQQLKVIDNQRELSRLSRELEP
A general note: Quantitative high-throughput screening tests each substance at several concentrations.

Experiment [2] has the same target. The experiment in a line: Confirmatory qHTS for agonist of cAMP-regulated guanine nucleotide exchange factor 3 (EPAC1) (AID 1645881).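 Also: EPAC1 catalysed release of BODIPY-GDP from Rap1B seen as fluorescence loss; 100% = effect of cAMP agonist control; nearly all actives have a fitted effect of over 75% in size.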
The target of experiment [3] is Rap guanine nucleotide exchange factor 4 (Homo sapiens) (UniProt Q8WZA2). Kind of experiment: Confirmatory qHTS for agonist of cAMP-regulated guanine nucleotide exchange factor 4 (EPAC2) (AID 1645884).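 Also: nucleotide exchange releases bodipy-GDP from Rap1 and this lowers its fluorescence; % is scaled to controls: 0 for no effect and ±100 for the full control effect; nearly all actives have a fitted effect of over 65% in size.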
Rap guanine nucleotide exchange factor 4 (Homo sapiens), sequence (Q8WZA2 whole entry, looked up): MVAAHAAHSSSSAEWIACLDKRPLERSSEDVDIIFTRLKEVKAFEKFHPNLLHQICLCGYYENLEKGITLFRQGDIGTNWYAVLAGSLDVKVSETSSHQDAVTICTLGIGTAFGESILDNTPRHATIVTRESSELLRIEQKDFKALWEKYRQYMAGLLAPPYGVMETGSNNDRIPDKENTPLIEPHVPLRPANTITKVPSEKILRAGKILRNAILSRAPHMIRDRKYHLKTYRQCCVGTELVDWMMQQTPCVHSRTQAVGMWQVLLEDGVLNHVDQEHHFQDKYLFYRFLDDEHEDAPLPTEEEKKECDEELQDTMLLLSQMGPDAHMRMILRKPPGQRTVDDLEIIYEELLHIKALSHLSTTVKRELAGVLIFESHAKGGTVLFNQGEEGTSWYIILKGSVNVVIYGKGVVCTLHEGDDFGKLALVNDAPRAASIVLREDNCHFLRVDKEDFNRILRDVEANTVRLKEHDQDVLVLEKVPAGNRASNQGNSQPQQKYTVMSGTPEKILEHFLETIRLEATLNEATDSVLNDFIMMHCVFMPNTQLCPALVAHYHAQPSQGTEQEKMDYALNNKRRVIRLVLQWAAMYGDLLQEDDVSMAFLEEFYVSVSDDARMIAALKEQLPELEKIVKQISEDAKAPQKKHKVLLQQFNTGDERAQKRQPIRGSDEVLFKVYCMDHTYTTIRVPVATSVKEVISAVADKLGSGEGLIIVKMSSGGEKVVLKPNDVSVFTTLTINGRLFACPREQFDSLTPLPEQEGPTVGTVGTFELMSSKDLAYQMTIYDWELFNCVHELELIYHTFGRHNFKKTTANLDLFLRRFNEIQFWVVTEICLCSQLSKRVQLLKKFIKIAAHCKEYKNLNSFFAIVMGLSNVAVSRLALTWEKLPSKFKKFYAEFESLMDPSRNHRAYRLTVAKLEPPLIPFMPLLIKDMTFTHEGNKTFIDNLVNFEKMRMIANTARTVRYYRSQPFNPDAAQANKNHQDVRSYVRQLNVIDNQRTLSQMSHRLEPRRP
For experiment [4] the target is unchanged. Kind of experiment: Confirmatory qHTS for antagonist of cAMP-regulated guanine nucleotide exchange factor 4 (EPAC2) (AID 1645885). Also: nearly all actives have a fitted effect of over 25% in size. As to activity change, negative = inhibition: % is scaled to controls: 0 for no effect and ±100 for the full control effect.
Experiment [5] has as its target Rap guanine nucleotide exchange factor 3 (Homo sapiens) (UniProt O95398). The experiment in a line: Counterscreen qHTS for antagonist of cAMP-regulated guanine nucleotide exchange factor 3 (EPAC1) (AID 1645888). Also: % of control where 0% means no effect. The method in brief:
(§1)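 Rap1B-BODIPY-GDP 250 nM + GDP 50 uM; cpds 7-pt, final 9.74 nM–152 uM (activator mode) or from 7.32 nM upwards (inhibitor mode); RT; FI 480/540 nm at 5 and 30 min, then ± cAMP, reread.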

The target is the same in experiment [6]. The experiment in a line: Counterscreen qHTS for agonist of cAMP-regulated guanine nucleotide exchange factor 3 (EPAC1) (AID 1645889). Also: nearly all actives have a fitted effect of over 40% in size. Also: potency is read from the fitted curve at half-maximal effect. As to activation: % of control where 0% means no effect. The method in brief: as §1
On the technique in general: The purpose of a counterscreen is to sort out artefacts and off-target activity.

As for `CC(C)Oc1nc(-c2ccccc2Cl)nc2ccccc12`, the Potency result in experiment [1], in experiment [2], in experiment [3], in experiment [4], in experiment [5] and in experiment [6] was “inactive” in each case.

`COc1ccc(C)cc1NC(=O)c1ccccc1NS(=O)(=O)c1ccc(Cl)s1`: the Potency in experiment [1] was 75.7 µM (active). Further, the Potency result in experiment [2], in experiment [3], in experiment [4], in experiment [5] and in experiment [6] was “inactive” throughout.

As for `COc1ccccc1CCC(=O)Nc1cc(S(=O)(=O)N2CCCCC2)ccc1N1CCN(C)CC1`, the Potency entry in experiment [1], in experiment [2], in experiment [3], in experiment [4] and in experiment [5] was “inactive” each time. Moreover, in experiment [6], the Potency was 63.1 µM (active).

As for `COc1cnc(-c2ccccc2)c(-c2ccccc2)n1`, the Potency entry in experiment [1], in experiment [2] and in experiment [4] was “inactive” throughout. Further, the activation in experiment [3] was 7.78% [at 17.1 µM, percent relative to cAMP agonist control]; in experiment [6], -4.28% [at 30.8 µM]. Also, the activity change, negative = inhibition in experiment [5] is -6.36% [at 30.8 µM].

Regarding `Cc1[nH]n(-c2ccccc2)c(=O)c1C(c1ccc(C(=O)O)cc1)c1c(C)[nH]n(-c2ccccc2)c1=O`, the Potency entry in experiment [1], in experiment [2], in experiment [3], in experiment [4] and in experiment [5] was “inactive” each time. In addition, the Potency in experiment [6] was 1.78 µM (active).

On to `Cc1ccc(-n2nnnc2SCC(=O)NCC2(N3CCOCC3)CCCCC2)cc1`, for which the Potency result in experiment [1], in experiment [2], in experiment [3], in experiment [4], in experiment [5] and in experiment [6] was “inactive” throughout.

With `O=C(C1CCN(S(=O)(=O)N2CCOCC2)CC1)N1CCN(c2ccccc2)CC1`, the Potency entry in experiment [1], in experiment [2], in experiment [3], in experiment [4], in experiment [5] and in experiment [6] was “inactive” throughout.

Regarding `COC(=O)c1cc2sc(C)cc2n1Cc1ccc(F)cc1Cl`, the Potency entry in experiment [1], in experiment [2], in experiment [3], in experiment [4], in experiment [5] and in experiment [6] was “inactive” in each case.

On to `CC1CCc2c(sc3nc(SCC(=O)O)n(-c4ccccc4)c(=O)c23)C1` (stereo not given), for which the Potency result in experiment [1], in experiment [2] and in experiment [4] was “inactive” throughout. For the same molecule, the activation in experiment [3] is -2.98% [at 17.1 µM, percent relative to cAMP agonist control]; in experiment [6], 5.5% [at 30.8 µM]. Also, in experiment [5], the activity change, negative = inhibition is -13.5% [at 30.8 µM].

Regarding `COCCCn1c(=N)c(C(=O)NCc2cccnc2)cc2c(=O)n3cccc(C)c3nc21`, the Potency entry in experiment [1], in experiment [2], in experiment [3], in experiment [5] and in experiment [6] was “inactive” in each case. For the same molecule, the outcome in experiment [4] was “inactive [at 12.7 µM]”.

On to `COc1ccc(C)cc1Cn1nnc2ccccc21`, for which the Potency entry in experiment [1], in experiment [2], in experiment [3], in experiment [4], in experiment [5] and in experiment [6] was “inactive” throughout.

For the molecule `Cc1[nH][nH]c(=O)c1C(c1ccc(-c2ccc(Cl)c(C(=O)O)c2)o1)c1c(C)[nH][nH]c1=O`, the Potency result in experiment [1], in experiment [2] and in experiment [4] was “inactive” in each case. Besides, the activation in experiment [3] is 10.1% [at 17.1 µM, percent relative to cAMP agonist control]. Further, the activity change, negative = inhibition in experiment [5] was 34.9% [at 30.8 µM]. Further, the Potency in experiment [6] was 11.2 µM (active).

Consider `CCN1C(=O)/C(=C/c2ccc(OCc3ccc(C(=O)O)cc3)c(Cl)c2)NC1=S`, for which, in experiment [1], the Potency is 42.6 µM (active). In addition, the Potency result in experiment [2], in experiment [3], in experiment [4], in experiment [5] and in experiment [6] was “inactive” in each case.

`O=C(O)c1ccc(/C=N/NC(=O)c2ccc(CN3c4cccc5cccc(c45)S3(=O)=O)cc2)cc1`: the Potency in experiment [1] was 44.7 µM (active). Moreover, the Potency entry in experiment [2] and in experiment [4] was “inactive” each time. Also, the activation in experiment [3] is -4.21% [at 17.1 µM, percent relative to cAMP agonist control]; in experiment [6], 13.7% [at 30.8 µM]. Also, the activity change, negative = inhibition in experiment [5] is 3.17% [at 30.8 µM].

For the molecule `Cc1ccc2c(c1)NC(=O)C(CC(=O)N(C)Cc1ccccc1)O2` (stereo not given), the Potency entry in experiment [1], in experiment [2] and in experiment [4] was “inactive” each time. Further, the activation is 3.24% [at 17.1 µM, percent relative to cAMP agonist control] in experiment [3] and 9.9% [at 30.8 µM] in experiment [6]. Moreover, the activity change, negative = inhibition in experiment [5] was -5.86% [at 30.8 µM].

Consider `Cc1noc(C)c1S(=O)(=O)Nc1ccc2c(c1)C(=O)N([C@@H](C)CO)C[C@@H](C)[C@@H](CN(C)CC1CCCCC1)OCCCC[C@@H](C)O2`, for which the Potency entry in experiment [1], in experiment [2], in experiment [3], in experiment [4], in experiment [5] and in experiment [6] was “inactive” in each case.

As to `COc1ccc(-c2cc(=O)oc3c(O)c(O)ccc23)cc1`, the Potency in experiment [1] is 8.49 µM (active). In addition, the Potency result in experiment [2], in experiment [3], in experiment [4], in experiment [5] and in experiment [6] was “inactive” in each case.

Take `COc1ccc(-n2ccn(Cc3ccc(C)cc3)c(=O)c2=O)cc1OC`: the Potency entry in experiment [1], in experiment [2], in experiment [3], in experiment [4], in experiment [5] and in experiment [6] was “inactive” throughout.

In the case of `CC1(C(=O)NS(=O)(=O)c2ccc3c(c2)CCO3)CCN1C(=O)C1(c2ccc(Cl)cc2)CCC1` (stereo not given), in experiment [1], the Potency is 39.8 µM (active). For the same molecule, the Potency entry in experiment [2] and in experiment [4] was “inactive” in each case. The activation in experiment [3] was 1.36% [at 17.1 µM, percent relative to cAMP agonist control]; in experiment [6] it was 34% [at 30.8 µM]. Also, the activity change, negative = inhibition in experiment [5] is -29.8% [at 30.8 µM].

Turning to `C[C@H]1CN([C@@H](C)CO)C(=O)CCCn2cc(nn2)CO[C@@H]1CN(C)S(=O)(=O)c1ccc(-n2cccn2)cc1`, the Potency entry in experiment [1], in experiment [2], in experiment [3], in experiment [4], in experiment [5] and in experiment [6] was “inactive” throughout.
